# HepG2 tox = kills HepG2 cells in TGF-b inhibitor counter-screen. HepG2 CAGA-GFP viability, ATP luminescence, 18 h. Potency, µM (top dose mostly 46.1 µM), without a hit: at the highest dose activity change, negative = cytotoxicity, hits mostly cytotoxic. 410,000 tested, 0.76% active. AID 588856; further: potency means the concentration at half of the fitted maximal effect
#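 HepG2 CAGA-GFP cells (1000/well, DMEM with 1% FBS) received compound, then TGF-beta at 500 pg/mL final, and were incubated 18 hours at 37 degrees C. Viability was read by CellTiter-Glo luminescence. Media-only wells were set as complete cell-killing and DMSO as no toxicity.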
# DT40 TDP1 CPT = growth inhibition of DT40 Tdp1-/-;hTDP1 cells with camptothecin (screen for TDP1 inhibitors); chicken DT40 Tdp1-/-;hTDP1 cells + 20 nM CPT, ATP luminescence, 48 h; Potency, µM (titrated, usually from 46.2 µM), for the others: at the highest dose activity change, negative = growth inhibition, most hits filed as inhibitors; 420,000 tested, 12% active; AID 686979; further: potency means the concentration at half of the fitted maximal effect; on the % scale 0 is the no-effect control and ±100 the full control effect; nearly all actives have a fitted effect of over 55% in size
#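 Chicken DT40 Tdp1-/- cells stably complemented with human TDP1 were seeded at 400 cells/well in medium containing 20 nM camptothecin, exposed to pin-transferred compounds, and grown at 37 °C for at least 48 hr. Viability was read as ATP luminescence.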
# IL1B secr inh = inhibitors of inflammasome signaling (IL-1 beta secretion); AID 743279; activity change, % at 57.5 µM; 360,000 tested, 4.7% active; THP-1 LPS/ATP IL-1B secretion, AlphaLISA, 16 h; hits give low values; in the data active means activity change below about -50%; inconclusive means mostly about -30% to -49%; further: on the % scale 0 is the no-effect control and ±100 the full control effect
#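 THP-1 cells pretreated 1 hr with compounds (up to 57.5 uM final), then stimulated with LPS (250 ng/mL final) plus ATP (1.25 mM final); secreted IL-1B measured by AlphaLISA after 16 hr, decreased signal indicating inhibition.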
# DT40 TDP1 no CPT = qHTS for Inhibitors of human tyrosyl-DNA phosphodiesterase 1 (TDP1): qHTS in cells in absence of CPT | DT40 Tdp1-/- hTDP1 cells, no CPT, ATP luminescence, 48 h | Potency, µM (highest dose often 46.2 µM), for inactives: top-dose activity change, negative = growth inhibition, most hits filed as inhibitors | 420,000 tested, 15% active | AID 686978, 2013; further: potency means the concentration at half of the fitted maximal effect; on the % scale 0 is the no-effect control and ±100 the full control effect; nearly all actives have a fitted effect of over 55% in size
#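 Cells were dispensed at 400 per well, compounds added by pin tool, plates incubated ≥48 hr at 37 °C, then CellTiter-Glo added for 30 min at room temperature before luminescence reading. Line: DT40 Tdp1-/- complemented with hTDP1; camptothecin omitted.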
# TGFb SMAD3 inh = blocks TGF-b signaling | 410,000 tested, 1.2% active | HepG2 CAGA-GFP TGF-b/SMAD3 reporter, GFP fluorescence, 18 h; TGF-beta stimulated, 500 pg/mL final | Potency, µM (titrated, usually from 46.1 µM), without a hit: at the highest dose activity, negative = inhibition, actives largely listed as inhibitors; further: potency means the concentration at half of the fitted maximal effect; on the % scale 0 is the no-effect control and ±100 the full control effect; nearly all actives have a fitted effect of over 65% in size
#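 Per well, imaged GFP fluorescence of HEPG2 CAGA-GFP cells gives the signal; cells get compound, then TGF-beta (500 pg/mL final), 18 h at 37 degrees C; %Activity versus -TGF-beta and +DMSO controls.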
# ASM inhibitor = inhibitors of human secretory acid sphingomyelinase; placental ASM, HMU-PC fluorogenic substrate, 60 min; Potency, µM (series often up to 57.5 µM), for the others: at the top dose activity change, negative = inhibition, hits mostly inhibitors; 340,000 tested, 0.006% active; AID 504937; further: potency means the concentration at half of the fitted maximal effect
# Target sequence (P17405 47-631 limits assumed): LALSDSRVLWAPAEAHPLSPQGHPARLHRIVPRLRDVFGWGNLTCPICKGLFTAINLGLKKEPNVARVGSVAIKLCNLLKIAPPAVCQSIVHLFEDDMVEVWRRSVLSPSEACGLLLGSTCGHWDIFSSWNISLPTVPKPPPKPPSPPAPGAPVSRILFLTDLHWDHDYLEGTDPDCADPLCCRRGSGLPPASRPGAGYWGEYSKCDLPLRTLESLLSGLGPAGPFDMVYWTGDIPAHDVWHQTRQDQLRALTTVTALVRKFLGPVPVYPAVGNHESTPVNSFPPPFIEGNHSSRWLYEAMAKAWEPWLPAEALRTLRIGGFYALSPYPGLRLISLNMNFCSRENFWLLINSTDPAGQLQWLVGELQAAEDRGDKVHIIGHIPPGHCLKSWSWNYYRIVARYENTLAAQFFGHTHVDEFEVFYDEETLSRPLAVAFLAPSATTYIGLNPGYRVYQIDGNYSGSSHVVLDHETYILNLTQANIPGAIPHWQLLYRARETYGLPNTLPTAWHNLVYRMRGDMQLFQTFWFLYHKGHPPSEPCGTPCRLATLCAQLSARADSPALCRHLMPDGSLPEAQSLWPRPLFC
#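 Fluorogenic HMU-PC substrate (9 uM final) is turned over by placental ASM in 60 min at 37 C after a 10 min compound preincubation. Reaction ended by alkaline stop (pH 10), with fluorescence read at 386/447 nm.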
# Active calls of the source: *; ? = inconclusive; . = no result shown; ! = repeats disagree. Rows were chosen to be rich in hits. Some 19% of all compounds tested hit in one or more screens of this group. Unless noted, the call rests on the fitted dose curve; in most records, active means well fitted curve in the direction sought with a large enough effect; inconclusive means small, poorly fitted or top-dose-only effect, or another doubt; inactive means no such curve, though single readings can be large; an effect the other way counts as inactive or inconclusive.
SMILES,HepG2 tox,DT40 TDP1 CPT,IL1B secr inh,DT40 TDP1 no CPT,TGFb SMAD3 inh,ASM inhibitor
CC1(C(=O)Nc2cccc(C#N)c2)CCN1C(=O)Cc1ccc(-c2ccccc2)cc1 (centres undefined),-16.2%,4.11µM*,0.0,2.59µM*,-27.8%,.
Cc1ccc(CNC(=O)c2nccnc2C(=O)O)cc1,8.6%,8.0%,7.3,18.7%,0.0%,1.6%
CC1(C(=O)Nc2ccccc2)CCN1C(=O)C1(c2ccccc2)CC1 (centres undefined),-33.8%,?,8.3,-24.0%,-5.9%,.
Oc1ccc(/C=N/Nc2ccc(Cl)nn2)cc1O,-42.0%,?,44.6,14.6µM*,-20.8%,-5.3%
Cc1ccc(CNC(=O)CSc2nc3n[nH]c(C)c3c(=N)n2-c2cccc(C)c2)cc1,-37.4%,13µM*,7.4,9.2µM*,?,-18.3%
Cc1ccccc1OCC(=O)Nc1ccc(S(=O)(=O)N(Cc2ccccc2)c2ccccc2)cc1,-9.2%,?,.,5.8µM*,0.4%,.
O=C(Nc1cccc(C(=O)Nc2ccccc2F)c1)c1ccccc1,-5.2%,?,-11.3,23.1µM*,28.3%,-0.7%
Cc1ccc2nc(SCC(=O)N3CCC4(CC3)CC4C(=O)Nc3ccc(F)c(F)c3)[nH]c2c1 (centres undefined),.,?,.,23.1µM*,.,.
COc1ccc(-n2nc(C(=O)NCC(=O)N(C)Cc3ccccc3)c3ccccc3c2=O)c(OC)c1,-2.6%,-5.8%,32.3,?,16.0%,-2.5%
O=C(Nc1ccccc1C(=O)OCc1cc(=O)n2ccsc2n1)c1ccc(Cl)cc1,-27.5%,-12.7%,.,-7.2%,-19.6%,.
CC(=O)N/C(=N/c1nc(C)cc(C)n1)Nc1ccc(C)cc1C,-2.4%,?,10.8,?,?,0.1%
CC(C)[C@H](CN1CCC[C@H]1CN1C(N)=NC[C@H]1C(C)C)N1C[C@@H](Cc2ccccc2)N(CCCC2CCCC2)C1=N,-4.6%,?,-59.8*,?,20.2%,-0.3%
COC(=O)CCCC1=CC2=C(c3ccccc3)C(=O)C(C)(OC(=O)C3CCCC3)C(=O)C2=CN1CC1CC1 (centres undefined),-7.1%,-10.7%,14.9,-9.7%,1.1%,0.1%
CCCN(CCC)CCCNC(=O)c1cn(CC)c2ccc(S(=O)(=O)N3CCc4ccccc4C3)cc2c1=O,-10.3%,20.6µM*,-102.7*,18.4µM*,8.5%,-1.6%
Cc1snc(S(=O)(=O)/C(C#N)=N/Nc2ccc(C(F)(F)F)cc2)c1C#N,-31.8%,-14.9%,3.3,-26.6%,10µM*,?
CCOC(=O)c1cc(C#N)c(Oc2ccccc2OC)nc1-c1ccccc1,-36.0%,?,-1.3,23.1µM*,-20.6%,-7.9%
CCOC(=O)c1ccc(NC(=O)c2oc3ccc4c(c3c2C)C(=O)CC(C)(CC)O4)cc1 (centres undefined),-46.4%,?,.,20.6µM*,-14.9%,.
O=C(CCCC(=O)NN=Cc1ccccc1Cl)NN=Cc1ccccc1Cl,5.2%,16.4µM*,0.0,16.4µM*,0.0%,-9.9%
O=C(CBr)c1ccc([N+](=O)[O-])c(CS(=O)(=O)c2ccc(Cl)cc2)c1,-23.3%,?,-7.0,?,?,-1.9%
COc1ccc(Cl)cc1NC(=O)c1noc(C)c1[N+](=O)[O-],0.0%,2.91µM*,5.4,2.31µM*,17.5%,0.4%
Cc1ccc(C2CC(c3ccccc3C)n3nc(N)nc3N2)cc1 (centres undefined),-0.4%,-3.0%,26.4,2.4%,0.4%,-0.8%
CCCSCCCNC(=O)c1ccccc1NC(=O)C1=CSCCO1,-25.7%,-28.8%,-9.0,?,0.8%,-3.9%
Cc1cccc(NC(=O)COC(=O)c2cccc3c2C(=O)c2ccccc2C3=O)c1C,-0.8%,?,-19.4,16.4µM*,?,.
O=C(Nc1ccc2oc(-c3ccncc3)nc2c1)c1cccs1,-5.0%,-8.8%,0.0,-18.7%,0.7%,30.5%
Cc1ccc(CN2CCN(/N=C/C=C/c3ccccc3[N+](=O)[O-])CC2)cc1,-33.1%,16.4µM*,-89.1*,20.6µM*,?,-13.4%
SMILES,HepG2 tox,DT40 TDP1 CPT,IL1B secr inh,DT40 TDP1 no CPT,TGFb SMAD3 inh,ASM inhibitor
O=C(Nc1ccc(Cl)cc1)C1CCCN1C(=O)NCc1ccccc1 (centres undefined),-4.3%,2.0%,-8.2,-6.1%,17.8%,0.1%
COc1ccc(CN2CCN(Cc3nc4ccccc4s3)CC2CCO)c(C)c1C (centres undefined),-54.5%,?,?,14.6µM*,?,-1.3%
CN(Cc1ccc(Cl)c(Cl)c1)C(c1cc2ccccc2o1)c1nnnn1C(C)(C)C (centres undefined),.,?,0.0,20.6µM*,.,.
CC(C)NC(=O)C1CCN(C(=O)c2cnn(-c3ccccc3)c2-n2cccc2)CC1,-20.1%,-15.8%,.,-8.2%,?,.
CC(C)CC(=O)N1CCN(Cc2ccc(C(F)(F)F)cc2)CC1,-3.7%,?,-5.6,?,?,7.0%
N#C/C(=C/c1ccc(O)c([N+](=O)[O-])c1)C(=O)Nc1ccccc1,-24.4%,4.11µM*,-1.6,6.51µM*,-5.9%,5.1%
CCCC(=O)NC(NC(=S)Nc1ccc(N=Nc2ccccc2)cc1)C(Cl)(Cl)Cl (centres undefined),-57.0%,5.17µM*,?,5.17µM*,?,.
CC(C)c1ccc(CC(=O)N2CCC2(C)C(=O)Nc2cccc(C#N)c2)cc1 (centres undefined),-40.6%,?,-25.4,16.4µM*,-41.9%,.
O=C(Nc1ccc(F)c(Cl)c1)c1cc(C2CCCN(C(=O)C3CC3)C2)on1 (centres undefined),-39.0%,?,-16.3,?,-5.2%,.
CCOc1ccc(S(=O)(=O)N2CCCCC2)cc1NC(=O)CN1C(=O)NC(C)(c2ccccc2)C1=O (centres undefined),-1.5%,-19.9%,-17.4,?,0.6%,-2.8%
NC(=S)N/N=C/c1c[nH]c2ccccc12,-11.1%,11.2%,0.0,-6.2%,-16.5%,2.7%
CCOc1cc(CNC(CC)CO)ccc1OCC(=O)Nc1cccc(C(F)(F)F)c1 (centres undefined),-61.4%,?,-20.1,25.9µM*,-17.3%,-2.4%
Cc1ccc(NCC(=O)N/N=C\c2ccc([N+](=O)[O-])o2)cc1,12.6µM*,13µM*,-63.7*,18.4µM*,11.2µM*,-6.7%
C/C=C/Cn1c(SC)nc2c1c(=O)[nH]c(=O)n2C,-1.3%,-26.7%,-9.2,?,0.0%,-2.5%
Cc1cn([C@H]2C[C@H](O)[C@@H](CCC(=O)NCc3ccc(N(C)C)cc3)O2)c(=O)[nH]c1=O,4.2%,10.5%,9.7,-3.3%,4.6%,.

# Source: PubChem BioAssay
